Measurements from PubChem BioAssay AID624330 (Southern Research Specialized Biocontainment Screening …, 2012).
Screen size: about 340,000 compounds; about 2,100 (0.62%) were called active.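 How the source made its calls: active means first-screen hits whose inhibition reached a set limit at any dose in the follow-up dose series; inconclusive means inhibition above the set first-screen limit but never retested; inactive means the rest.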 These entries were drawn from the full list. Results with a measured potency or affinity are listed apart.

Biological target: Rac GTPase-activating protein 1 (Homo sapiens) (UniProt Q9H0H5)
Sequence (Q9H0H5 whole entry, looked up): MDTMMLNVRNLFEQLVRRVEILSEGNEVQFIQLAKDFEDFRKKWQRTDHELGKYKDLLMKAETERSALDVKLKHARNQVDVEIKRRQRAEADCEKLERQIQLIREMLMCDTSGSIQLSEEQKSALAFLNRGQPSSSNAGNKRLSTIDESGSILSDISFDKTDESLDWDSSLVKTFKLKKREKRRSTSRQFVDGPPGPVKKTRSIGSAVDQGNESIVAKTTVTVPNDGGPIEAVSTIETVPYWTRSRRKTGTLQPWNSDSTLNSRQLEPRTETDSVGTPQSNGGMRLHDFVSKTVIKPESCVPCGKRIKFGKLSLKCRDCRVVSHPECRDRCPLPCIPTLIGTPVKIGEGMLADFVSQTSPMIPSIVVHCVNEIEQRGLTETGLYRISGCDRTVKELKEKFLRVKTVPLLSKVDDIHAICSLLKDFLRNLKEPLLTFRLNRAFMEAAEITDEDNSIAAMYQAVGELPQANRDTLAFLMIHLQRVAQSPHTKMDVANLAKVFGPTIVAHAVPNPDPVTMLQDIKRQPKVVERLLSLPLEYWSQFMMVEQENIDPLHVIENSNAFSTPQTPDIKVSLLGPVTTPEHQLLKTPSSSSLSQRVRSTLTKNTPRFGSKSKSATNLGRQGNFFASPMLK
Test: MgcRacGAP GTPase-activating activity inhibitors, confirmation, biochemical, ADP Hunter fluorescence, primary and confirmatory (AID 624330);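 further: fluorescence reports GDP produced by GAP-driven GTP hydrolysis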
Conditions: MgcRacGAP-stimulated Rac1 GTP hydrolysis, at 30 µM, stronger effect = higher value, GST-tagged Rac1 F28L mutant substrate

inhibition, inactive:
COC(=O)[C@@]1(C)[C@H]2C(=O)N(C)C(=O)[C@H]2[C@H]2CN(C)C(=NC3CCCCC3)N21 9.12%
N#Cc1cnn(-c2nc3sc4c(c3c(=O)[nH]2)CCCC4)c1N 11.7%
CN1C(=O)CCS(=O)(=O)C1c1ccc(Cl)c(Cl)c1 (stereo unspecified) 8.53%
COc1ccc(NC(=O)CSc2nc3c(c(=O)n(C)c(=O)n3C)n2C)c(OC)c1 4.73%
CCOc1ccc(/C=N/NC(=O)CC(=O)Nc2ccc(Cl)c(Cl)c2)cc1 4.45%
O=C(CC(=O)Nc1cccc(Cl)c1)N/N=C\c1ccccc1 1.72%
CC(C)(C)OC(=O)N1CCC(C(=O)N[C@@H](Cc2ccccc2)C(=O)O)CC1 4.57%
CCC(CC)C(=O)c1c[nH]c(C(=O)O)c1 6.73%
Cc1[nH]c2ccccc2c1-c1csc(NC(=O)CSCC(=O)O)n1 19.6%
Cc1[nH]c2ccccc2c1-c1csc(NC(=O)CN2CCOCC2)n1 25.6%
CCOc1ccc(NC(=O)c2ccc(F)c(S(=O)(=O)N3CCCC3)c2)cc1 10.8%
CC(=O)Nc1ccc2c(=O)n(-c3ccccc3)sc2c1 23.5%
COc1ccc(N2C(=O)C(F)(F)C2c2cccc(F)c2)cc1 (stereo unspecified) 5.49%
CC(=O)Nc1ccc(-n2c(=O)c3ccccc3c3ccccc3c2=O)cc1 8.38%
N#Cc1ccc2c(=O)n(-c3ccccc3)sc2c1 22.6%
O=C(c1sc2cc(F)ccc2c1Cl)N1CCN(c2ccccc2)CC1 -1.95%
COc1ccc(Oc2c(Cl)cnn(-c3ccc(F)cc3)c2=O)cc1 4.49%
O=c1nc(-c2ccccc2Cl)c2cc(F)ccc2[nH]1 9.68%
O=c1[nH]n(-c2ccccc2Cl)c(=O)c2ccccc12 4.42%
Cc1cccc(CSC2=NCCN2C(=O)c2ccc(S(=O)(=O)N(C)C)cc2)c1 4.49%
CCOC(=O)CNC(=O)Cn1cnc2c(nnn2-c2ccc(C)cc2)c1=O 1.26%
COCCOCC(O)CN1CCN(c2ccc(C)cc2)CC1 (stereo unspecified) 24.5%
C[C@@H]1CN([C@@H](C)CO)C(=O)CCCn2nncc2CO[C@H]1CN(C)C(=O)OCc1ccccc1 7.03%
CN1CCN(S(=O)(=O)c2cccc(C(=O)N(C)CC(=O)Nc3ccc(F)c(F)c3F)c2)CC1 9.79%
Cc1ccc2nc(SCC(=O)NCc3ccc(F)cc3)nc(=O)n2c1 6.12%
Cc1ccc(C(=O)Nc2ccc(N3CCOCC3)cc2)cc1S(=O)(=O)N1CCCCC1 3.29%
